# Compound activity: PubChem BioAssay, The Scripps Research Institute Molecular Screening Center
# rCAG RNA binder: r(CAG) repeat RNA binding; TO-PRO-1 dye displacement fluorescence; inhibition, % at 3 µM; actives 1.3% (n = 370,000);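 active = inhibition above the plate cutoff, the mean of all test compounds on that plate plus 3 SD, cut at about 35% in these data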;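 note: 0% = DMSO alone and 100% = 100 µM mitoxantrone as full dye displacement; higher means more dye released from RNA so lower well fluorescence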
# EBNA-1 inh: blocks EBNA-1 binding to DNA | EBNA-1 DNA binding, fluorescence polarization | inhibition, % at 14.8 µM | actives 0.34% (n = 300,000) | AID 1950; in the data active = inhibition above about 28%
# PAFAH2 inh: inhibitors of human PAFAH2. AID 492956. recombinant PAFAH2, FP-rhodamine activity probe, fluorescence polarization. inhibition, % at 3.39 µM. Q99487. actives 0.99% (n = 340,000);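 active = inhibition above the mean over all tested compounds plus 3 SD, cut at about 30% in these data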;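 note: inhibitors block probe labeling of enzyme so polarization drops; 0% = enzyme with DMSO and 100% = wells lacking PAFAH2 protein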
# PAFAH1B2 inh: blocks human PAF acetylhydrolase 1b catalytic subunit 2; recombinant PAFAH1B2, FP-rhodamine activity probe, fluorescence polarization; inhibition, % at 3.39 µM; actives 1.2% (n = 340,000); AID 492953;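 active = inhibition above the mean of all tested compounds plus 3 SD, cut at about 24% in these data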;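 note: 0% = enzyme with DMSO and 100% = wells lacking PAFAH1B2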
# Target sequence (P68402 whole entry, looked up): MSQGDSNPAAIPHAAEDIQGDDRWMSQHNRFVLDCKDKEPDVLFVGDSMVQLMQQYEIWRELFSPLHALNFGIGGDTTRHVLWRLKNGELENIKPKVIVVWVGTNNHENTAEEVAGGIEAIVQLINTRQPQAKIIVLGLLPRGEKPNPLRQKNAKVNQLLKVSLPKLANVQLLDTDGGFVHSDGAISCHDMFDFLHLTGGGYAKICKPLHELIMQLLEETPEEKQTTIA
# PAFAH1B3 FP inh: PAFAH1B3 (human) inhibition. actives 0.28% (n = 340,000). recombinant PAFAH1B3, FP-rhodamine probe, fluorescence polarization. AID 492972. Q15102. inhibition, % at 3.39 µM;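 active = inhibition above the screen-wide average of all tested compounds plus 3 SD, cut at about 25% in these data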;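 note: 0% = enzyme with DMSO only and 100% = wells lacking PAFAH1B3 protein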
# ZTA DNA inh: blocks Epstein-Barr virus ZTA, an EBNA-1 counter-screen; P03206; ZTA-DNA binding, fluorescence polarization; inhibition, % at 11 µM; actives 0.15% (n = 320,000); AID 2234; in the data active = inhibition above about 33%
# Target sequence (P03206 whole entry, looked up): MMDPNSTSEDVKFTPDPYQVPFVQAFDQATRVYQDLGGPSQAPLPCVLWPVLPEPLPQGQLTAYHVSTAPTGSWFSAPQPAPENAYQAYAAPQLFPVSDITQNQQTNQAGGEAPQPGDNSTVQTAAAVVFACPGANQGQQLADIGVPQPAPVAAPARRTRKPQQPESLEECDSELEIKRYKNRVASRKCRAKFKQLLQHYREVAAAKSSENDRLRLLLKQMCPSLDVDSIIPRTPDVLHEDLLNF
# * = called active by the depositor; i = inactive; x = not tested or not shown. Rows were chosen to be rich in hits. Some 2.9% of all compounds tested hit in one or more screens of this group.
SMILES,rCAG RNA binder,EBNA-1 inh,PAFAH2 inh,PAFAH1B2 inh,PAFAH1B3 FP inh,ZTA DNA inh
CC1(c2ccc(Cl)cc2)NC(=S)N2C1NC(=S)N2c1ccccc1 (stereo unspecified),2,-4,0,35*,1,4
COc1cc([C@@H]2CC=C(C(=O)O)[C@H](c3ccc(F)cc3)N2S(=O)(=O)c2ccc(C)cc2)cc(OC)c1OC,30,10,6,3,9,-1
CC1CC(=O)c2c(cc3c(-c4c(O)cc(O)c5c(O)c6c(cc45)OC(C)CC6=O)c(O)cc(O)c3c2O)O1 (stereo unspecified),x,20,62*,53*,76*,12
COc1ccc(CN2CCNC(=O)C2CC(=O)NCc2cnn(C)c2)cc1OC (stereo unspecified),-1,-5,-6,-3,-1,-24
Cc1cc(=O)n2[nH]c(SCc3ccc(Cl)cc3)nc2n1,2,2,18,50*,-7,1
CN(Cc1ccccc1)C(=O)OCc1cn(Cc2ccc(Cl)cc2)nn1,5,x,x,x,x,x
COc1cc([C@@H]2c3cc4c(cc3[C@@H](O)[C@@H](CO)[C@@H]2CO)OCO4)cc(OC)c1O[Si](C)(C)C(C)(C)C,x,-5,x,x,x,34*
O=C(Nc1ccccc1C(F)(F)F)c1cc(S(=O)(=O)N2CCC3(CC2)OCCO3)ccc1F,-1,-2,6,24*,0,-9
O=C(CCNC(=O)C1CCN(S(=O)(=O)c2ccc(F)cc2)CC1)NCc1ccc(F)cc1,-6,14,6,27*,7,15
O=C1NC[C@@H](c2ccccc2)OC(=O)[C@@H](Cc2ccc(F)cc2)CC/C=C/C[C@H]1CC(=O)N(CCO)Cc1ccccc1,4,x,1,66*,10,x
CC1(C(=O)NS(=O)(=O)c2ccccc2Cl)CCN1C(=O)C1CCCCC1 (stereo unspecified),3,x,x,x,x,x
N#Cc1ccc(NC(=O)CSc2nc3[nH]c(=O)cc(O)c3s2)cc1,26,x,-1,1,-1,-21
Cc1ccc(CN2CC(C(=O)N(Cc3nnc(-c4ccccc4Cl)o3)C3CC3)CC2=O)cc1 (stereo unspecified),-5,-4,-4,5,2,-5
O=S1(=O)CC(N2CCCCC2)CN1Cc1cn(Cc2ccc(F)cc2)nn1 (stereo unspecified),0,x,x,x,x,x
CN(CC(=O)Nc1ccccc1Cl)C(=O)COC(=O)c1ccc([N+](=O)[O-])s1,4,x,34*,19,48*,x
O=C(Nc1ccc(S(=O)(=O)Nc2ccccn2)cc1)c1ccc(Cl)cc1Cl,4,-11,-12,3,-4,3
O=C(N[C@@H](Cc1ccccc1)C(=O)N1CCN(S(=O)(=O)c2ccc(F)cc2)CC1)c1ccco1,-4,x,3,24*,12,x
COc1cc2c(C#N)c(N3CCN(C)CC3)nc(N)c2c(N)n1,0,10,-5,2,3,6
COc1ccc([C@@H]2CC=C(C(=O)O)[C@H](c3ccc(F)cc3)N2S(=O)(=O)c2ccc(C)cc2)cc1OC,26,5,2,3,2,-11
Cc1cc(C2CCCCC2)n(O)c(=O)c1,2,9,0,0,3,12
N#C/C(=C\c1cc2c(cc1Br)OCO2)c1ccc(C(=O)O)cc1,14,5,5,33*,6,14
CCOc1cc(CNc2ccc(N3CCCC3)cc2)cc(Cl)c1OC,13,97*,13,1,3,159*
Cc1ccc(NC(=O)CN(C)C(=O)c2ccc3[nH]c4c(c3c2)CC(C)CC4)cc1 (stereo unspecified),10,x,-2,48*,7,1
Nc1sccc1C(=O)N1CCN(c2ccccc2)CC1,10,x,x,x,x,x
COc1cccc(/C=N/NC(=O)c2[nH]c(C)c(C(=O)N/N=C/c3cccc(OC)c3O)c2C)c1O,25,-3,-5,7,45*,-10
SMILES,rCAG RNA binder,EBNA-1 inh,PAFAH2 inh,PAFAH1B2 inh,PAFAH1B3 FP inh,ZTA DNA inh
Nc1ncnc2c1nc(Sc1ccc(Cl)cc1)n2[C@@H]1O[C@@H]2COP(=O)(O)O[C@H]2[C@H]1O,1,8,-4,26*,4,1
O=C(NCc1ccccc1)C(c1ccc(C(F)(F)F)cc1)n1c(=O)c(-c2ccco2)nc2ccccc21 (stereo unspecified),36*,x,x,x,x,x
COc1cccc(C=Nc2ccc(N3CCOCC3)cc2)c1O,-1,11,1,0,-2,2
COC1=CC(=O)c2ccccc2C1=O,x,x,10,15,43*,x
Oc1ccc(C2C[C@H]3CC[C@@H]2C3)cc1O (stereo partly specified),9,-21,7,75*,14,0
CN(C)c1ccsc1C(=O)NNS(=O)(=O)c1ccc(Cl)cc1,1,-6,2,32*,2,-20
CCOc1ccc2nc3cc(NCc4ccc(OC)cc4)ccc3c(N)c2c1,x,13,12,5,18,101*
CCC(C)c1ccccc1NC(=O)COC(=O)c1ccc2[nH]c3c(c2c1)CCCC3 (stereo unspecified),3,1,71*,6,8,-4
Cc1ccc(-n2nnnc2SCC(=O)c2cc(C)n(CC3CCCO3)c2C)cc1 (stereo unspecified),-4,101*,2,3,2,-7
O=C(CCc1ccccc1-c1ccccc1CCNC(=O)c1c(F)cccc1F)NCc1ccccc1,1,x,x,x,x,x
CC1(C(=O)NCC2CC2)CCN1C(=O)C1(c2ccc(Cl)cc2)CC1 (stereo unspecified),0,x,x,x,x,x
CCCCC(=O)Nc1ccc2oc(-c3cccnc3)nc2c1,-7,-8,-3,-2,2,3
O=C(CCCN1C(=O)S/C(=C\C=C\c2ccccc2)C1=O)Nc1ccc(O)cc1,9,12,0,-3,-1,2
CC1(OC(=O)c2cnc3ccccc3n2)C(=O)C=C2C=C(C3CC3)OC=C2C1=O (stereo unspecified),x,28*,x,x,x,48*
Nc1ccc(CSc2ccccc2)cc1,2,x,9,32*,7,x
COCCN1C(=O)COc2ccccc2C1C(=O)Nc1ccc2c(c1)OCCO2 (stereo unspecified),2,x,x,x,x,x
CNc1cc(-c2cnn(CC(C)C)c2)ncn1,0,x,x,x,x,x
COc1ccc(/C=N/NC(=O)c2ccc(CN3C(=O)c4cccc5cccc3c45)cc2)cc1O,12,14,-34,27*,25,19
COC[C@@H]1CCCN1c1cccc2c1S(=O)(=O)N1CC[C@H](C1)O2,0,x,x,x,x,x
Cc1ccc(OCCC(=O)OCC(=O)N2CCN(S(=O)(=O)c3ccc(Cl)cc3)CC2)cc1,-3,-1,-6,28*,4,-8
O=C(N/N=C(\CC(=O)c1cccs1)C(F)(F)F)c1ccncc1,10,-3,x,x,x,-4
CCNCC(=O)N1c2ccccc2CCc2ccc(NC(C)=O)cc21,-3,3,2,0,4,6
COc1ccc(C(CCOC(=O)Oc2ccccc2)c2cc(OC)c(OC)c(OC)c2)cc1 (stereo unspecified),1,x,x,x,x,x
COc1cc(C(=O)Nc2scc(-c3ccccc3)c2C(=O)O)cc(OC)c1OC,49*,6,7,0,6,-17
